Test results from PubChem BioAssay (NCI).
About 79,000 compounds went through this panel and 15% of them were active in at least one assay; those are over-represented in the sample as a whole. Cut-off read from the data, not from the text of the source: active = growth inhibition above about 70%; inactive = the rest. Where a SMILES comes first, the peptide text is derived from it. The star is where a group is joined. Cbz = O=C(OCc1ccccc1)*; NHNH2 = NN*

Columns and labels:
[1] = NCI Yeast Anticancer Drug Screen. Data for the rad50 strain (AID 155);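 note: 0% = growth of vehicle-only cultures of the same strain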; conditions: S. cerevisiae rad50 strain growth inhibition; at 50.0 µM; stronger effect = higher value
Outline: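 Growth of the mutant yeast was measured after compound exposure and referenced to vehicle-treated cultures.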

[2] = NCI Yeast Anticancer Drug Screen. Data for the mec2-1 strain (AID 157); conditions: S. cerevisiae mec2-1 strain, at 50.0 µM, stronger effect = higher value
Outline: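 Vehicle-treated cultures served as reference for growth inhibition of compound-exposed mec2-1 yeast.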

[3] = NCI Yeast Anticancer Drug Screen. Data for the sgs1 mgt1 strain (AID 161);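 note: 0% = growth of cultures given vehicle only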; conditions: S. cerevisiae sgs1 mgt1 strain, at 50.0 µM, stronger effect = higher value
Outline: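 Inhibition of yeast growth, normalised to vehicle-treated controls, is reported for a strain bearing genetic alterations in DNA damage repair.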

[4] = NCI Yeast Anticancer Drug Screen. Data for the cln2 rad14 strain (AID 165);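 note: 0% = growth equal to vehicle treated cultures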; conditions: S. cerevisiae cln2 rad14 strain, at 50.0 µM, stronger effect = higher value
Outline: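 Each compound was tested on cln2 rad14 yeast. Inhibition of growth was calculated against vehicle-exposed controls.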

[5] = NCI Yeast Anticancer Drug Screen. Data for the bub3 strain (AID 167); conditions: S. cerevisiae bub3 mutant strain, at 50.0 µM, stronger effect = higher value
Outline: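 Whole-cell yeast assay. The mutant strain was incubated with compounds, and growth inhibition was determined by comparison with vehicle-treated cells.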

[6] = NCI Yeast Anticancer Drug Screen. Data for the mlh1 rad18 strain (AID 175); conditions: S. cerevisiae mlh1 rad18 strain growth inhibition; at 50.0 µM; stronger effect = higher value
Outline: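 Vehicle-treated cultures served as the reference for growth inhibition in a yeast strain carrying DNA damage repair alterations exposed to each compound.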

Measured: growth inhibition

O=C1c2ccccc2C(O)(c2ccccc2)c2ccccc21
inactive: [1] 13.4% | [2] 20.6% | [3] 13.8% | [4] -21.6% | [5] 13.4% | [6] 0.35%

OC(CBr)c1cc(-c2ccc(Cl)cc2)nc2c(-c3ccccc3)cccc12 (stereo not given)
inactive: [1] -3% | [2] 3.85% | [3] -4.05% | [4] -25.4% | [5] 2.35% | [6] 28.7%

COc1cc(C2c3c(cc(OC)c(O)c3OC)C=C(C(=O)O)C2CO)cc(OC)c1O (stereo not given)
inactive: [1] 9.05% | [2] 5.35% | [3] -2.95% | [4] 24.3% | [5] -2.1% | [6] 14.3%

O=C(SCc1oc2ccccc2c1O)c1ccccc1
inactive: [1] 12.8% | [2] 13.7% | [3] 16.5% | [4] -3.75% | [5] -7.3% | [6] 13.3%

CSc1nc(N)c(C(N)=O)cc1C#N
inactive: [1] 5.45% | [2] 2.6% | [3] -5.4% | [4] -32.8% | [5] -16.6% | [6] 8.55%

OC1C2CCC(C2)C1CN1CCOCC1 (stereo not given)
inactive: [1] -6% | [2] -3.35% | [3] -8.1% | [4] 1.85% | [5] 4.95% | [6] 1.7%

CC1(C)OC(=O)C(=Cc2cccc3ccc4ccccc4c23)C(=O)O1
inactive: [1] 31.9% | [2] 18.3% | [3] 8.9% | [4] -17.1% | [5] 40.7% | [6] 40.6%

C=C(Br)C[N+](CC)(CC)CC
inactive: [1] -14.3% | [2] -3.3% | [3] -9.4% | [4] 15.8% | [5] -8.85% | [6] -9.25%

Nc1ncnc2c1ncn2CCCCC(=O)O
inactive: [1] -17.1% | [2] -12.2% | [3] -23.6% | [4] -2.1% | [5] -53% | [6] -15.3%

C=Nc1ccc([N+](=O)[O-])cc1
inactive: [1] 6.9% | [2] 10.2% | [3] -1.3% | [4] 14.6% | [5] -4.75% | [6] 26.3%

COC(=O)CC(NC(=O)OCc1ccccc1)C(=O)NC(CC(=O)OC)C(=O)NC(CC(=O)OC)C(=O)NC(CC(=O)OC)C(=O)NC(CC(=O)OC)C(=O)NC(CC(=O)OC)C(=O)NN (stereo not given) (Cbz-D(OMe)D(OMe)D(OMe)D(OMe)D(OMe)D(OMe)-NHNH2; configuration not given here)
inactive: [1] -18.6% | [2] -16.9% | [3] -24.6% | [4] 20.6% | [5] 25.7% | [6] -18.5%

CC(=O)Oc1cccc2c1C(=O)C1CC(O)C3(C=O)OC(C)(C)OC2(C)C13 (stereo not given)
inactive: [1] 8.45% | [2] -2.6% | [3] 5.95% | [4] 4.7% | [5] -3.45% | [6] 3.6%

CC1CCC(C(C)C)C(NC(=O)c2cccnc2)C1 (stereo not given)
inactive: [1] 8.3% | [2] -7.45% | [3] -2.75% | [4] 13.9% | [5] 14.4% | [6] 8.75%

CNC(=S)/C(C(C)=O)=C(\C)Nc1ccccc1
inactive: [1] -0.95% | [2] -5.55% | [3] -8.05% | [4] -32.1% | [5] -14.6% | [6] 15.2%

O=C(O)c1ccccc1SC(Sc1ccccc1C(=O)O)c1ccccc1
inactive: [1] -11.8% | [2] -10.7% | [3] -2.35% | [4] -7.85% | [5] 12.1% | [6] 10.6%

C/C(=N/NC(N)=O)c1cn[nH]c1C
inactive: [1] -27.6% | [2] -14.8% | [3] 3.7% | [4] -66% | [5] 11.9% | [6] 11.8%

CN(C)CCC1(C2=CCCC2)CC/C(=C\c2ccccc2)C1=O (stereo not given)
inactive: [1] 16.9% | [2] -17.8% | [3] -5.6% | [4] 14.7% | [5] -45.6% | [6] 2.5%

Cc1cccc(NC(=O)Oc2ccc(Cl)cc2C(=O)c2ccccc2)c1
inactive: [1] 30.4% | [2] 10.7% | [3] 35.4% | [4] 29.9% | [5] 34.4% | [6] 26.2%

CNC(=O)SCC(NC(=O)CCC(N)C(=O)O)C(=O)NCC(=O)O (stereo not given)
inactive: [1] -7.45% | [2] 9.55% | [3] 27.4% | [4] 28.4% | [5] 18.4% | [6] 36.3%

C=C1OC(C2CCCCC2)=C(C(=O)OCC)C1C (stereo not given)
inactive: [1] -9.6% | [2] -17.2% | [3] -39% | [4] -21.1% | [5] 1.9% | [6] -9.45%
